Bioassay records deposited in PubChem BioAssay by National Center for Advancing Translational Sciences (NCATS).
Only some compounds are listed: those with a hit (about 21% of all), similar ones and a draw of the others.
SARS PLP yeast: qHTS of Yeast-based Assay for SARS-CoV PLP; S. cerevisiae expressing SARS-CoV PLpro, growth rescue; Potency, µM (top dose mostly 32.9 µM), hits mostly activators; hit rate 0.19% among 330,000; AID 485353, 2010; further: nearly all actives have a fitted effect of over 55% in size
Cycloheximide cs: Cycloheximide Counterscreen for Small Molecule Inhibitors of Shiga Toxin | max response, % | AID 2314, 2010 | hit rate 12% among 300,000 | cell reporter, cycloheximide protein synthesis inhibition counterscreen; in the data active means max response mostly above about 13%, no sharp cut-off; inactive means mostly below about 14%; further: read at 38.3 µM for the half of the compounds with a filed dose
Pf growth 48h: Primary qHTS for delayed death inhibitors of the malarial parasite plastid, 48 hour incubation | P. falciparum luciferase growth in erythrocytes, 48 h | Potency, µM (highest dose often 28.7 µM), most hits filed as inhibitors | hit rate 5.9% among 310,000; active means well fitted inhibition curve with a large enough effect; inconclusive means small, poorly fitted or top-dose-only effect, or another doubt; inactive means no such curve, though single readings can be large or run the other way
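Here the parasites carry a stable luciferase gene and grow inside erythrocytes in Albumax-based RPMI medium with compound for one erythrocytic cycle. Activity is scored as loss of luminescent signal.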
Shiga inhibitor: A qHTS for Small Molecule Inhibitors of Shiga Toxin | Vero cells, Shiga toxin protein synthesis inhibition reporter | inhibition, % at 38.7 µM | hit rate 9.2% among 290,000 | AID 2315, 2010; in the data active means inhibition mostly above about 28%, no sharp cut-off; inactive means mostly below about 43%
Pf growth 96h: Primary qHTS for delayed death inhibitors of the malarial parasite plastid, 96 hour incubation | P. falciparum luciferase reporter growth, 96 h | Potency, µM (highest dose often 28.7 µM), actives largely listed as inhibitors | hit rate 6.9% among 320,000; active means well fitted inhibition curve with a large enough effect; inconclusive means small, poorly fitted or top-dose-only effect, or another doubt; inactive means no such curve, though single readings can be large or run the other way
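P. falciparum expressing integrated firefly luciferase grown in erythrocytes (2% hematocrit, 0.05% parasitemia final) with compounds for 96 hours at 37 C, 5% CO2. Growth inhibition read as loss of luminescence after adding luciferase detection reagent.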
NS1 inh: qHTS Assay for Inhibitors of Influenza NS1 Protein Function; Potency, µM (highest dose often 46.1 µM); AID 2326, 2010; hit rate 0.4% among 270,000; further: actives are rising curves; nearly all actives have a fitted effect of over 50% in size
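OD600 was taken as the measure of yeast growth restored by compound in an NS1-expressing S. cerevisiae strain. Cells had been washed out of glucose medium and diluted 1:100 into galactose -URA medium, pH 6.0.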
Of the large screens only hits and unclear results are named; the others gave an inactive call. Unless noted, the call rests on the fitted dose curve.

N#C/C(=C\c1cccs1)c1nc2ccccc2[nH]1	Cycloheximide cs 31.6, Pf growth 48h inconclusive, Shiga inhibitor 106.7
O=C(Cc1ccc(S(=O)(=O)N2CCOCC2)s1)Nc1ccc(S(=O)(=O)N2CCCCC2)cc1	Pf growth 48h inconclusive, Pf growth 96h inconclusive (no result: Cycloheximide cs, Shiga inhibitor, NS1 inh)
Cc1ccc(Oc2ccc(C(=O)NCc3ccncc3)cc2)cc1	Pf growth 48h inconclusive, Pf growth 96h inconclusive (no result: NS1 inh)
CC1(C)Cc2cccc(OCC(=O)N3CCN(c4cccc(Cl)c4)CC3)c2O1	Pf growth 48h 4.7µM, Pf growth 96h inconclusive (no result: Cycloheximide cs, Shiga inhibitor, NS1 inh)
CCCC[C@@H](CNC)NC[C@H](NCCCCC1CCCCC1)C(C)C	Pf growth 48h inconclusive, Pf growth 96h 1.65µM
Cc1cc(C)n2c(Nc3ccc4c(c3)OCCO4)c(-c3ccco3)nc2n1	Pf growth 96h 12µM (no result: Pf growth 48h)
COc1ccc(C(=O)Nc2ccnn2C2CCN(C(=O)C3CCOC3)CC2)cc1 (stereo not given)	Cycloheximide cs 25, Shiga inhibitor 53
Cc1cc(NCc2ccccc2)n2ncc(-c3ccccc3)c2n1	Cycloheximide cs 67.4, Shiga inhibitor 93.0
CCN1CCN(C(=O)CCc2nnc(CCc3c[nH]c4ccccc34)o2)[C@@H](C)C1=O	Pf growth 96h inconclusive
COCCCNC(=S)Nc1ccc2c(c1)OCCO2	Pf growth 96h inconclusive
Cn1ccc(C(=O)N/N=C/c2ccccc2[N+](=O)[O-])n1	Cycloheximide cs 40, Shiga inhibitor 100
O=C(/C=C/c1cccs1)Nc1ccc(N2CCOCC2)c(S(=O)(=O)Nc2ccccc2Cl)c1	Cycloheximide cs 21, Pf growth 48h inconclusive, Shiga inhibitor 61, Pf growth 96h inconclusive
COC(=O)c1cccc(C(=O)Nc2cnc3ccccc3c2)n1	none
O=C(/C=C/c1ccc(Br)cc1)NCc1cccs1	Cycloheximide cs 50, Shiga inhibitor 112
O=C(NC1CCCCC1)C(=O)N(Cc1cccnc1)C(C(=O)NCc1ccco1)c1ccccc1 (stereo not given)	Pf growth 96h 5.22µM (no result: NS1 inh)
O=C(NCCO)c1cc2c([nH]c3ccccc32)c(-c2ccc(F)cc2)n1	Pf growth 48h inconclusive, Pf growth 96h 14.7µM
C=CCn1c(O)c(/C(CC)=N/NC(=S)Nc2ccccc2)c(=O)[nH]c1=O	Cycloheximide cs 35, Shiga inhibitor 63
O=[N+]([O-])c1c(Nc2ccccn2)cc(Cl)c2nonc12	none
CCCc1nnc(NC(=O)C2CCN(C(=O)c3ccco3)CC2)s1	Pf growth 48h inconclusive
CCCC(=O)Nc1ccc(C(=O)N/N=C/c2ccc([N+](=O)[O-])o2)cc1	Pf growth 96h 1.7µM
C/C(=N\NC(=O)c1c([N+](=O)[O-])c(C)nn1C)c1ccc(NC(=O)c2ccc(C)o2)cc1	Cycloheximide cs 24.7, Shiga inhibitor 51.1
CC(=O)Nc1cccc(NC(=O)CSc2nn3c(=O)c(C)nnc3s2)c1	Pf growth 48h 9.3µM, Pf growth 96h 5.2µM
CCOC(=O)CC1(NC(=O)c2cc(COc3cccc(OC)c3)on2)CCCCC1	Pf growth 48h inconclusive
O=c1c(-c2ccc([N+](=O)[O-])cc2)coc2c(O)c(O)ccc12	Cycloheximide cs 23.0, Pf growth 48h inconclusive, Shiga inhibitor 56.8, Pf growth 96h inconclusive
Fc1ccc(N=C2NN=C(c3cc(F)ccc3F)CS2)cc1	Cycloheximide cs 54, Shiga inhibitor 69, Pf growth 96h inconclusive
N/C(=N\NS(=O)(=O)c1cc(C(F)(F)F)cc(C(F)(F)F)c1)c1ccccn1	none
O=C(/C=C/c1ccco1)NC(=S)Nc1ccccn1	Cycloheximide cs 56, Shiga inhibitor 109 (no result: Pf growth 96h)
CC(=O)Nc1ccc(S(=O)(=O)N[C@H](C(=O)O)C(C)C)cc1	none
CN(C(=O)COC(=O)c1nc(Cl)c(Cl)c(Cl)c1Cl)C1CCS(=O)(=O)C1 (stereo not given)	Cycloheximide cs 54
C[C@H]1CN=C(N(C)C)N1CCC1CCCC1	Pf growth 48h inconclusive, Pf growth 96h inconclusive (no result: Cycloheximide cs, Shiga inhibitor, NS1 inh)
CN(C)CCCn1c2c(c(SCC(=O)Nc3nccs3)nc1=O)CCC2	none (no result: Cycloheximide cs, Shiga inhibitor, NS1 inh)
CN1CCN(c2ccccc2NC(=O)c2ccc(OCc3ccccc3)cc2)CC1	Pf growth 48h 7.4µM, Pf growth 96h 13µM
CCCN1CC(=O)N2C(c3cccc(OC)c3OC)c3[nH]c4ccccc4c3C[C@H]2C1=O (stereo not given in full)	Pf growth 48h 9.3µM, Pf growth 96h 4.1µM
O=C(c1ccccc1)c1nn(-c2ccccc2)c(=O)cc1C(F)(F)F	Cycloheximide cs 17.0
CCc1c(C)sc2nc(C(C)C)nc(SCC(=O)N3CCc4ccccc4C3)c12	Pf growth 48h 11.7µM, Pf growth 96h 13.1µM
Cc1cc(C)nc(N2CCN(C(=O)CCC(=O)Nc3nnc(C(C)C)s3)CC2)n1	none
CCOc1ccc(N(CC(=O)Nc2cccc(Cl)c2)S(=O)(=O)c2c(C)noc2C)cc1	none (no result: Pf growth 48h)
COc1ccc(OCc2cc(C(=O)N3CCN(CC(=O)N(C)C)CC3)no2)c(Cl)c1	Cycloheximide cs 23, Pf growth 96h inconclusive
CCCc1cc(=O)oc2cc(OCC(=O)Nc3cc(C)on3)ccc12	Pf growth 96h inconclusive
Cc1ccc(S(=O)(=O)Cn2nnnc2C(C(C)C)N2CCSCC2)cc1 (stereo not given)	Pf growth 96h inconclusive
O=[N+]([O-])c1ccc2nc(Cl)nc(-c3ccccc3)c2c1	none
O=C(Nc1cccc(NC(=O)c2ccc([N+](=O)[O-])o2)c1)c1ccco1	Pf growth 48h 9.3µM
CCOc1cc(/C=C2\CCC/C(=C\c3cc(Cl)c(O)c(OCC)c3)C2=O)cc(Cl)c1O	Cycloheximide cs 23, Pf growth 48h inconclusive, Pf growth 96h 3.3µM
Cc1ccc(NC(=S)NCCc2ccccc2)nc1	Cycloheximide cs 25, Shiga inhibitor 76 (no result: NS1 inh)
O=C(Nc1ccc(Br)cc1)c1cccc(OC(=S)N2CCOCC2)c1	Cycloheximide cs 19, Shiga inhibitor 50
O=C1Nc2ccccc2C1(O)Cc1ccncc1 (stereo not given)	Pf growth 96h 9.3µM
Cc1cc(C(=O)N/N=C/c2ccc3c(c2)OCO3)c(C)n1-c1ccc(F)cc1	Cycloheximide cs 27.0, Shiga inhibitor 61.8
Cc1ccccc1NC(=O)c1cccc(S(=O)(=O)N2CCOCC2)c1	Pf growth 96h inconclusive
COc1ccc(CCNc2c(N)n(Cc3ccccc3)c(=O)[nH]c2=O)cc1OC	Pf growth 48h inconclusive
CCOC(=O)c1c(C2CC2)csc1NC(=O)COC(=O)c1cnc(Cl)c(Cl)c1	none
O=C(Nc1ncc(Cc2cccc(Cl)c2)s1)C1=NCCN1	Pf growth 48h inconclusive, Pf growth 96h inconclusive
Cc1cc(C)nc(SCC(=O)Nc2nc(-c3ccccc3)c(-c3ccccc3)o2)n1	Pf growth 96h inconclusive
CCCCn1nnnc1SCC(=O)c1ccc(C)c(C)c1	Cycloheximide cs 38 (no result: Pf growth 96h)
CCOC(=O)c1c(NC(=O)COc2ccc3ccc(=O)oc3c2)sc(C(=O)N(C)C)c1C	none
O=C(CCN1C(=O)c2ccccc2S1(=O)=O)Nc1ccc(Cl)cc1	none
O=C(N/N=C/c1ccccn1)c1cc(-c2ccc(Cl)cc2)nc2ccccc12	Pf growth 48h 9.3µM, Pf growth 96h 9.3µM
CN1CCN(S(=O)(=O)c2cccc(C(=O)Nc3cc(Cl)ccc3N3CCOCC3)c2)CC1	Pf growth 48h inconclusive, Pf growth 96h inconclusive (no result: Cycloheximide cs, Shiga inhibitor, NS1 inh)
COC1CCN(C(=O)c2ccc(OC3CCN(CCc4ccccc4)CC3)cc2)CC1	Pf growth 96h inconclusive
